# Screening data (PubChem)
# Lassa entry inh = blocks Lassa virus binding to or entry into cells; Lassa virus pseudotype entry inhibition, cell reporter; Potency, µM (highest dose often 37.9 µM), hits mostly inhibitors; 1.2% of 300,000 active; calls by dose curve; tested in HEK293 cells; note: nearly all actives have a fitted effect of over 50% in size
# HCMV antiviral = blocks human cytomegalovirus replication; HFF cells, HCMV-luciferase reporter, 72 h; active compounds read low; activity change, negative = inhibition, % at 57.5 µM; 4.5% of 410,000 active; AID 1259415; in the data active = activity change below about -60%; inconclusive = no clear call, values can overlap the other calls; inactive = above about -39%
#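 Two compound doses tested in HFFs infected with HCMV-luciferase, MOI 1 PFU/cell, 72 h at 37C. Lysate luminescence read with OneGlo; data normalized against buffer-only and 10uM Salinomycin inhibitor controls.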
# Marburg entry inh = blocks Marburg virus binding to or entry into cells; Marburg virus pseudotyped entry inhibition, cell reporter; Potency, µM (doses to about 37.8 µM), usual class: inhibitors; 1.8% of 300,000 active; AID 540276; calls by dose curve; tested in HEK293 cells
# FMDV antiviral = foot and mouth disease virus antiviral activity; FMDV antiviral cell-based qHTS; Potency, µM (titrated, usually from 57.9 µM), hits mostly inhibitors; 1.2% of 410,000 active; AID 1159524; calls by dose curve; tested in HEK293T cells; note: read-out not given here; nearly all actives have a fitted effect of over 45% in size
# Hits are given with their value; – = inactive; ? = inconclusive; · = not tested or not shown; + = active, no number; ! = a repeat was not active. Shown are actives, neighbours in structure and some others; about 6.2% of the full set was active somewhere.
SMILES,Lassa entry inh,HCMV antiviral,Marburg entry inh,FMDV antiviral
Cc1ccc(C(=O)c2cc([N+](=O)[O-])ccc2N2CC(C)OC(C)C2)cc1 (stereo unspecified),·,–,·,–
CNC(=O)CN1C(=O)c2cccc3cccc1c23,–,–,–,–
Cc1ccc(-c2nnc(Nc3ccc(CC(N)=O)cc3)c3ccccc23)cc1S(=O)(=O)NCCO,·,–,·,–
COc1ccc2oc(-c3ccc(C)c(NC(=O)c4ccc(N5CCOCC5)c([N+](=O)[O-])c4)c3)nc2c1,–,-81,–,–
COc1ccccc1Cc1c(-c2ccc(C)cc2)nc2cc(C)c(Br)c(C)n12,·,–,·,–
Cc1cccc(-n2c(=O)c3c(c4cc(C)ccc4n3C)n(CC(=O)NCC3CCCO3)c2=O)c1 (stereo unspecified),–,-106,·,–
c1ccc2c(c1)OCC(c1csc3ncnc(N4CCCCC4)c13)O2 (stereo unspecified),–,-88,?,32µM
Cc1nn(CC(=O)N(C)Cc2ccc(F)cc2)c(C)c1[N+](=O)[O-],–,–,?,–
CCOC(=O)CSC1=NC(=O)/C(=C/c2ccc(OC)cc2)S1,?,·,?,25µM
Cc1ccc2c(c1)Oc1ccc(NC(=O)CCl)cc1C(=O)N2,?,-88,?,14µM
O=C(NC(=S)NNC(=O)c1ccccc1O)c1ccc([N+](=O)[O-])cc1,·,-70,·,–
O=C(CSc1n[nH]c(-c2ccco2)n1)Nc1ccccc1,–,–,–,–
O=C(Nc1ccc(Cl)c(S(=O)(=O)N2CCCCC2)c1)c1cnccn1,·,–,·,–
COc1cnc(-c2ccccn2)nc1NC(C)C,?,-101,11µM,–
COc1ccc(OC)c(NC(=O)COC(=O)/C=C/c2c(C)nn(C3CCS(=O)(=O)C3)c2Cl)c1 (stereo unspecified),–,–,–,–
C#CC[N+](C)(C)CCCCCCCCCC,–,-98,–,–
COc1ccc(CCNC(=O)c2ccc(CS(=O)(=O)Cc3cccc(C)c3)o2)cc1OC,?,+!,?,40µM
COc1cc(NC(=O)CCS(=O)(=O)c2ccc3c(c2)n(C)c(=O)c(=O)n3C)cc(OC)c1,–,–,–,–
S=C(Nc1ccccc1)Nc1nccs1,15µM,–,14µM,–
O=C1Nc2ccccc2C(=O)N2[C@H](c3cccc(Br)c3)[C@@H]3C(=O)N(Cc4ccccc4)C(=O)[C@@H]3[C@H]12,·,-60,·,–
CCN(CC)S(=O)(=O)c1ccc(C(=O)Nc2cc(C)cc(C)c2)cc1,?,–,?,–
O=[N+]([O-])c1ccc(Nc2c3ccccc3nc3ccccc23)cc1,–,-90,?,–
COc1ccc(C(=O)C(=NNc2ccccc2)c2ccc(OC)cc2)cc1,–,?,?,–
Cc1cc(C2=NNC(=NC3CC3)SC2)c(C)n1-c1c(C)n(C)n(-c2ccccc2)c1=O,–,–,–,–
COc1ccc(C(CCO)NC(=O)c2cccs2)cc1OC (stereo unspecified),–,–,–,–
SMILES,Lassa entry inh,HCMV antiviral,Marburg entry inh,FMDV antiviral
COC(CNC(=O)c1cnn2c(C)c(Cc3ccccc3)c(C)nc12)OC,?,–,–,–
C[C@H](NC(=O)OC(C)(C)C)C(=O)N/N=C/C1=Cc2ccccc2OC1,·,-78,·,–
COc1ccc(-c2csc(NC(=O)c3ccccc3NS(=O)(=O)c3ccc(F)c(F)c3)n2)cc1,3.7µM,-100,2.3µM,?
O=C(Nc1ccc(F)cc1)N1CCN(CCc2ccccc2)CC1,–,–,–,–
COc1c(/C=N/Nc2nc(N3CCCCC3)nc(N3CCCCC3)n2)cccc1[N+](=O)[O-],–,-92,?,–
CC(C)(C)c1ccc(C(=O)Nc2ccc(S(=O)(=O)Nc3cnc4ccccc4n3)cc2)cc1,–,-70.5,?,–
Fc1ccccc1/C=N/Nc1nc(N2CCCCC2)nc(N2CCCCC2)n1,·,–,·,–
CC(=O)c1cccc(-c2ccnc3c2CC(C(=O)Nc2ccc4c(c2)OCO4)O3)c1 (stereo unspecified),·,–,·,?
Cc1ccc2cc(CCNC(=O)c3cccc([N+](=O)[O-])c3)c(=O)[nH]c2c1C,–,–,–,22µM
C=CCc1cc(C(=O)N2CCCCC2)ccc1O,–,-71,–,–
Cc1nc(C(F)(F)F)ccc1C(=O)N1CCC1(C)C(=O)NS(=O)(=O)c1cccc(Cl)c1 (stereo unspecified),·,-91,·,–
CCN(CC)S(=O)(=O)c1ccc(O)c(NC(=O)CN2CCc3ccccc3C2)c1,–,–,–,–
Cc1ccc(Cl)cc1N1CCN(C(=O)C2CCN(S(=O)(=O)c3cnc[nH]3)CC2)CC1,–,–,–,–
CC(c1ccccc1)N1C(=O)C2C3CCC(C3)C2C1=O (stereo unspecified),–,–,?,–
Cc1ccc(-n2c(C)cc(C3=NNC(=NC4CC4)SC3)c2C)cc1C,·,-99,·,18µM
C/C(=N\NC(=S)NC(C)C)c1ccc(Cl)s1,–,–,–,–
